This note sets out measurements from PubChem BioAssay.

The source made the active and inactive calls. Unless noted, no rule for the calls is given here.

Test [1] in a line: HepG2 liver cancer cell viability effects, profiling panel, resazurin fluorescence, 24 h, PK04 Diversity Set (AID 1172). Also: test concentration not given here. As to conditions: higher = more signal.
Test [2] is described as follows: basal S. cerevisiae growth modulation, no modifier, primary screen, OD600, strain BY4716, 24 h, basal condition (AID 1173). The note with it: OD600, 24 h, higher = more signal, called active from +8 up or from −8 down.
Test [3] in a line: MM1S myeloma cell viability, profiling panel, resazurin fluorescence, basal, 24 h, PK04 Diversity Set (AID 1174). Also: test concentration not given here. The note with it: higher = more signal, called active from +8 up or from −8 down.
The target in test [4] is Dihydroorotate dehydrogenase (quinone), mitochondrial (Plasmodium falciparum (isolate 3D7)) (UniProt Q08210). The experiment in a line: PfDHODH enzyme inhibitors, primary screen, biochemical, C-terminal His tag, absorbance 600 nm (AID 1175).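 Also: recombinant parasite enzyme with a five histidine tag at its C terminus; test concentration not given here.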 As to conditions: DCIP absorbance 600 nm, higher = more signal, called active from +8 up or from −8 down.
A short description of test [5]: P. aeruginosa biofilm formation inhibitors, primary screen, strain PAO1, LB-PBS medium, absorbance 600 nm (AID 1176). Also: test concentration not given here. As to conditions: P. aeruginosa PAO1 growth/biofilm, A600, 12 h; higher = more signal.
Test [6] is described as follows: S. cerevisiae RM11-1a growth modifiers, primary screen, strain RM11-1a, OD600, basal, 24 h (AID 1177).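 Also: cultures grown under basal conditions with no added stressor; test concentration not given here.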 The note with it: OD600, 24 h, higher = more signal, called active from +8 up or from −8 down.
Test [7] can be described thus: E. coli acrAB mutant growth effects, primary screen, E. coli filamentation inducers, strain DRC39, OD650, 24 h (AID 1178).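 Also: growth measured as culture turbidity by optical density at 650 nm; test concentration not given here.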 The note with it: higher = more signal, called active from +8 up or from −8 down.
A short description of test [8]: E. coli acrAB mutant growth effects, primary screen, E. coli filamentation inducers, strain DRC39, OD650, 48 h (AID 1179).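 Also: screen aims at cell division blockers that make cells filament.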 The note with it: E. coli DRC39 delta-acrAB growth, higher = more signal, called active from +8 up or from −8 down.
A short description of test [9]: RPMI8226 myeloma cell viability, profiling panel, resazurin fluorescence, basal, 24 h, PK04 Diversity Set (AID 1180).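 Also: RPMI8826 multiple myeloma cell line at 5000 cells per well; test concentration not given here.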 The note with it: higher = more signal.
Test [10] deals with E3 ubiquitin-protein ligase XIAP (Homo sapiens) (UniProt P98170). Nature of the test: XIAP binders, primary screen, biophysical, small-molecule microarray, fluorescence 635 nm (AID 1181).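 Also: score merges 667 nm emission and signal to noise over triplicate slides.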 The note with it: small-molecule microarray binding, higher = more signal.
Sequence of E3 ubiquitin-protein ligase XIAP (Homo sapiens) (P98170 whole entry, looked up): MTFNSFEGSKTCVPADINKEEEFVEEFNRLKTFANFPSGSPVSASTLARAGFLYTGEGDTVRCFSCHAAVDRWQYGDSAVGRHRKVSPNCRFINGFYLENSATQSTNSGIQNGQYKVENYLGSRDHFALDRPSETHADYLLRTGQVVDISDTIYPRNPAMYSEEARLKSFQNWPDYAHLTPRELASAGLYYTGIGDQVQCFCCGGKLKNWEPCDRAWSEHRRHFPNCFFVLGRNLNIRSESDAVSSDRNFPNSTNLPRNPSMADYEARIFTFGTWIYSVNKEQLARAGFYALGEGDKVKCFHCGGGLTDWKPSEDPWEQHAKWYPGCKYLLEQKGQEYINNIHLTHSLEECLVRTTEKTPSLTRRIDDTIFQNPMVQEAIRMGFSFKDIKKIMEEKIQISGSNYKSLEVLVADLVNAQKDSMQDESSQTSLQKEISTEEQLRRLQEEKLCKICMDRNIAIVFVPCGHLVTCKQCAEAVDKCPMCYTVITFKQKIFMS

Sequence of Dihydroorotate dehydrogenase (quinone), mitochondrial (Plasmodium falciparum (isolate 3D7)) (Q08210 whole entry, looked up): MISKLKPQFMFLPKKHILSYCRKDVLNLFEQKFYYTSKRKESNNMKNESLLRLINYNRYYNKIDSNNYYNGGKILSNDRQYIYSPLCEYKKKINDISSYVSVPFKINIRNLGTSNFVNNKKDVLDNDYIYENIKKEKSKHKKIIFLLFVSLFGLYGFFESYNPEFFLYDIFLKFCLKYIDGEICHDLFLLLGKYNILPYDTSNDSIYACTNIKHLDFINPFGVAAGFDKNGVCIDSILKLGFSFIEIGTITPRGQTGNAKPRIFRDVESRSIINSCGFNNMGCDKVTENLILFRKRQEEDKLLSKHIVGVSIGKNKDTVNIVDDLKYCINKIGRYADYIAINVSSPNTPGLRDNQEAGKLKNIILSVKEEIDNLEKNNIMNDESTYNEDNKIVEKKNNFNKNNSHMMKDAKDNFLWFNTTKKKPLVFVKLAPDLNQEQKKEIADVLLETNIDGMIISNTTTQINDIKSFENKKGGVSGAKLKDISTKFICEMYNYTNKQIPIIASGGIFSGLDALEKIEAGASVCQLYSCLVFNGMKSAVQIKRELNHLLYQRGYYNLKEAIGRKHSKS

For the compound `O=C1O[C@H](c2ccccc2)[C@H](c2ccccc2)N2[C@H]1[C@@H](C(=O)NC[C@H](O)c1ccccc1)[C@]1(C(=O)Nc3ccc(C#CC4=CCCCC4)cc31)[C@H]2c1ccc(O)cc1`, the z-score in [1] was -0.654; in test [2], -0.48 (inactive); in [3] it was -1.78 (inactive); in test [5], 2.02 (inactive); in test [6], 1.62 (inactive); in [7], 0.146 (inactive). For the same compound, the z-score is 0.165 (inactive) in [8] and -3.63 in [9]. Further, the composite z-score in test [4] is -2.16 (inactive); in test [10] it was -0.124.

Take `C=C[C@@H](C)[C@@H](OC(=O)Nc1ccc(OC)cc1)c1ccc(O)c2ccccc12`: the z-score in test [1] was -1.42; in [2], -18.5 (active); in [3], -5.02 (inactive); in test [5], 1.43 (inactive); in test [6] it was -22.2 (active); in test [7], 0.99 (inactive). Besides, the z-score was 0.224 (inactive) in test [8] and -4.37 in [9]. Moreover, the composite z-score was -3.79 (inactive) in test [4] and -0.125 in [10].

Take `O=C1O[C@@H](c2ccccc2)[C@@H](c2ccccc2)N2[C@@H](c3ccc(O)cc3)[C@]3(C(=O)Nc4ccccc43)[C@@H](C(=O)N3CCCCCCC3)[C@H]12`: the z-score in test [1] is 0.305; in test [2], 0.189 (inactive); in test [3] it was -1.05 (inactive); in test [5] it was 1.34 (inactive); in test [6], 1.19 (inactive); in test [7], 0.36 (inactive). In addition, the z-score is -1.16 (inactive) in test [8] and -1.01 in test [9]. Also, the composite z-score is 0.0791 (inactive) in test [4] and 0.613 in [10].

Turning to `COc1ccc([Si](C)(C)[C@H]2[C@H](CC(=O)N3CCC[C@H]3CO)O[C@@]3(C(=O)N(Cc4cccc(N5CCC5=O)c4)c4ccccc43)[C@@H]2C)cc1`, the z-score in test [1] was -1.26; in [2] it was 0.124 (inactive); in test [3], -0.616 (inactive); in [5], 0.507 (inactive); in [6] it was 1.23 (inactive); in test [7], 0.791 (inactive). Further, the figures for the z-score in test [8] and in test [9] were 0.473 (inactive) and -0.826, respectively. Besides, the results for the composite z-score in [4] and in test [10] were -7.33 (inactive) and -0.152, respectively.

With `COCCCNC(=O)[C@@]1(C)c2ccccc2C(=O)N(Cc2ccccc2)[C@H]1c1ccc(CO)cc1`, the z-score in test [1] is -0.0127; in [2], -0.552 (inactive); in [3], 0.392 (inactive); in test [5] it was 0.745 (inactive); in test [6], -0.755 (inactive); in [7], -0.157 (inactive). Further, the z-score in [8] is -0.275 (inactive); in test [9], -0.153. The composite z-score in test [4] was -0.121 (inactive); in test [10] it was -0.0304.

For `CC(C)C(=C=CC[C@H](O)c1ccccc1OCCO)CCO`, the z-score is -0.457 in test [1]; -1.39 (inactive) in test [2]; -0.0976 (inactive) in [3]; 1.17 (inactive) in [5]; 0.0589 (inactive) in test [6]; -0.235 (inactive) in test [7]. Also, the z-score in [8] is -0.153 (inactive); in test [9], 0.217. In addition, the composite z-score is -0.757 (inactive) in [4] and -0.23 in test [10].

In the case of `O=C1OCC=C[C@H]2OC34C=CCN(c5ccc(Cl)cc5)C(=O)[C@H]3N(CCCO)C(=O)[C@@H]4[C@@H]12` (stereo not given in full), the z-score is -0.458 in test [1]; -0.857 (inactive) in test [2]; -0.393 (inactive) in [3]; 0.276 (inactive) in test [5]; 0.123 (inactive) in test [6]; 0.958 (inactive) in [7]. In addition, the figures for the z-score in test [8] and in test [9] were 0.579 (inactive) and 0.0679, respectively. The composite z-score in test [4] is -0.486 (inactive); in test [10], 0.0593.

As for `CC(=O)N1Cc2ccccc2C[C@@]2(N=C(c3ccc(OCCCO)cc3)O[C@H]2c2ccccc2)C1=O`, the z-score in [1] was -1.33; in [2] it was -2.24 (inactive); in test [3], -4.82 (inactive); in test [5], 1.76 (inactive); in test [6] it was 0.372 (inactive); in test [7] it was 1.62 (inactive). Also, the z-score in [8] is 1.4 (inactive); in test [9], -4.8. The composite z-score in test [4] is -0.847 (inactive); in test [10], 0.0651.

Turning to `CCOC(=O)C1=CC[C@@H](c2cccc(Cl)c2)N(S(=O)(=O)c2ccc(C)cc2)[C@H]1c1ccc(C#N)cc1`, the z-score in test [1] was 0.697; in test [2], 2.09 (inactive); in [3], -0.39 (inactive); in test [5] it was 1.68 (inactive); in test [6], 0.834 (inactive); in test [7], -0.905 (inactive). In addition, the z-score in [8] is -0.314 (inactive); in test [9], -1.42. Also, the composite z-score in [4] is 0.21 (inactive); in test [10] it was -0.38.

With `COc1cc(NN2C(C(O)c3ccccc3)C=CC3C(=O)N(c4ccccc4)C(=O)C32)cc(OC)c1OC` (stereo not given), the z-score is -1.04 in [1]; 0.887 (inactive) in [2]; -0.417 (inactive) in test [3]; -0.0751 (inactive) in test [5]; 0.0729 (inactive) in test [6]; 0.32 (inactive) in [7]. For the same compound, the z-score is 0.8 (inactive) in test [8] and -0.827 in test [9]. The values for the composite z-score in test [4] and in test [10] were -1.37 (inactive) and 0.219, respectively.

As for `CCCC[C@@H]1C[C@H]1[C@@H](NC(=O)c1ccccc1)c1ccc(-c2ccccc2)cc1`, the z-score in test [1] is -2.26; in [2] it was -0.552 (inactive); in test [3] it was -2.24 (inactive); in test [5], 0.122 (inactive); in test [6], 0.219 (inactive); in [7] it was -0.499 (inactive). The figures for the z-score in test [8] and in test [9] were -0.293 (inactive) and -3.64, respectively. The composite z-score was -0.297 (inactive) in test [4] and 1.14 in test [10].

On to `C=CCC(OC(C)=O)[C@@H]1[C@@H](N(Cc2ccc(-c3ccccc3)cc2)C(=O)c2ccc(C)cc2)c2cc(OCCCO)ccc2N1C(=O)c1ccc2ccccc2n1` (stereo not given in full), for which the z-score in [1] was 1.53; in test [2] it was -0.769 (inactive); in test [3], 1.3 (inactive); in [5] it was 0.833 (inactive); in [6] it was -1.99 (inactive); in [7], 2.06 (inactive). Moreover, the z-score is 1.82 (inactive) in [8] and 0.924 in [9]. Besides, the composite z-score in test [4] is -0.772 (inactive); in [10], -0.0663.

Consider `CCCCN1CC=CC23O[C@@H]4C=CCCOC(=O)C4[C@H]2C(=O)N(CCCO)[C@@H]3C1=O` (stereo not given in full), for which the z-score is -0.341 in test [1]; -1.09 (inactive) in test [2]; -0.404 (inactive) in test [3]; -0.565 (inactive) in test [5]; 0.0943 (inactive) in [6]; -1.54 (inactive) in test [7]. The values for the z-score in test [8] and in test [9] were -1.34 (inactive) and -0.937, respectively. Besides, the composite z-score in test [4] is -3.94 (inactive); in test [10], 0.268.
